# Measurements published in PubChem BioAssay.
# Calls of active or inactive are those of the source. Unless noted, no stated cut-off is given here; in the data, active means inhibition above about 80%; inactive means the rest.
# Tests used:
# [1] = LFS_MB_P medulloblastoma growth inhibition, cell-based, chromothripsis tumors, cisplatin or BGB combos (AID 1671449); settings: LFS_MB_P medulloblastoma cells;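 further: cells exposed for 96 hours; 0% = vehicle DMSO and 100% = killing by high DMSO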
# [2] = HDN33 neuroblastoma growth inhibition, cell-based, chromothripsis tumors, cisplatin or BGB combos (AID 1671450); settings: HDN33 neuroblastoma cells, stronger effect = higher value;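 further: cells exposed to compound for four days; 0% = vehicle DMSO and 100% = cell killing by high DMSO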
# [3] = ICB984 medulloblastoma cell growth inhibition, synergistic combos for chromothripsis tumors, cisplatin or BGB combos (AID 1671451; call rule not given here;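 further: cells exposed for 96 hours before readout; 0% = vehicle DMSO and 100% = killing by high DMSO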); settings: ICB984 medulloblastoma cells, drug combinations, stronger effect = higher value
# [4] = LFS_MB_1R medulloblastoma cell growth inhibition, synergistic combos for chromothripsis tumors, cisplatin or BGB combos (AID 1671452); settings: LFS_MB_1R medulloblastoma cells, stronger effect = higher value;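 further: cells exposed for 96 hours before readout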
# [5] = HTB85 osteosarcoma cell growth inhibition, synergistic combos for chromothripsis tumors, BGB or cisplatin IC20 combos (AID 1671453); settings: HTB85 osteosarcoma cells, drug combinations, stronger effect = higher value;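 further: cells exposed for 96 hours before readout; 0% = vehicle DMSO and 100% = high DMSO killing control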
# [6] = CRL2098 osteosarcoma cell growth inhibition, synergistic combos for chromothripsis tumors, BGB or cisplatin IC20 combos (AID 1671454); settings: CRL2098 osteosarcoma cells, drug combinations, stronger effect = higher value;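 further: cells exposed for 96 h before readout; 0% = vehicle DMSO and 100% = killing by high DMSO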
# [7] = HD-MB03 medulloblastoma cell growth inhibition, synergistic combos for chromothripsis tumors, BGB or cisplatin IC20 combos (AID 1671455; in the data active means inhibition above about 83%;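 further: 0% = vehicle DMSO and 100% = high DMSO as cytotoxic control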); settings: HD-MB03 medulloblastoma cells, stronger effect = higher value
# [8] = UWB1.289 ovarian carcinoma cell growth inhibition, synergistic combos for chromothripsis tumors, BGB or cisplatin combos (AID 1671456); settings: UWB1.289 ovarian carcinoma cells, stronger effect = higher value;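 further: cells exposed to compound for four days; 0% = vehicle DMSO and 100% = killing by high DMSO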
# [9] = LFS_MB_2R medulloblastoma cell growth inhibition, synergistic combos for chromothripsis tumors, cisplatin combos (AID 1671457); settings: LFS_MB_2R medulloblastoma cells, stronger effect = higher value;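 further: cells exposed to compound for four days before readout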
# [10] = MDA-MB-436 breast carcinoma cell growth inhibition, synergistic combos for chromothripsis tumors, BGB or cisplatin combos (AID 1671458; call rule not given here;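 further: cells exposed for 96 hours; 0% = vehicle DMSO and 100% = killing by high DMSO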); settings: MDA-MB-436 breast carcinoma growth inhibition, drug combinations, stronger effect = higher value
# [11] = UWB1.289_BRCA1 ovarian cancer growth, cell-based, BGB or cisplatin combinations (AID 1671459); settings: UWB1.289 BRCA1 ovarian carcinoma, drug combinations, stronger effect = higher value
# [12] = human astrocyte viability loss, single and combined drugs, cytotoxicity control for chromothriptic childhood tumor combination screen, cell-based, BGB or cisplatin IC20 combos (AID 1671460); settings: Human astrocytes, drug combinations, stronger effect = higher value;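 further: cells exposed to compounds for 96 hours before viability readout; 0% = vehicle and 100% = killing control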
# [13] = growth inhibition of BT084 medulloblastoma cells, cell-based, ICGC_MB145, cisplatin and BGB IC40 combos (AID 1671461); settings: drug combinations, stronger effect = higher value;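 further: cells exposed to drugs for 96 hours; 0% = vehicle DMSO and 100% = high DMSO full killing control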
# [14] = growth inhibition of RCMB18 medulloblastoma cells, cell-based, cisplatin and BGB IC40 combos (AID 1671462); settings: stronger effect = higher value;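 further: cells exposed to compound for four days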
# [15] = growth inhibition of CRL1545 osteosarcoma cells, cell-based, cisplatin and BGB IC20 combos (AID 1671464); settings: stronger effect = higher value;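 further: cells exposed to compound for 96 hours before readout; 0% = vehicle DMSO and 100% = high DMSO killing control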
# [16] = at 0.5 µM, stronger effect = higher value
# [17] = measured here: combination with BGB IC20, at 0.005 µM
# [18] = measured here: combination with BGB IC40, at 0.005 µM
# [19] = measured here: combination with BGB IC40, at 0.05 µM
# [20] = measured here: combination with cisplatin, at 0.5 µM, stronger effect = higher value
# [21] = measured here: combination with cisplatin, at 5 µM, stronger effect = higher value
# [22] = measured here: with BGB IC20 combination, at 0.5 µM
# [23] = measured here: with cisplatin IC20 combination, at 0.5 µM
# [24] = measured here: 5 uM single agent, at 5 µM
# [25] = measured here: combination with cisplatin, at 0.5 µM
# [26] = measured here: combination with cisplatin, at 5 µM
# [27] = measured here: with BGB IC20, at 0.5 µM
# [28] = measured here: with BGB IC20, at 5 µM
# [29] = measured here: with cisplatin IC20, at 0.5 µM
# [30] = measured here: with cisplatin IC20, at 5 µM
# [31] = measured here: combination with BGB at IC20, at 0.5 µM
# [32] = measured here: combination with cisplatin at IC20, at 0.5 µM
# [33] = measured here: combo with BGB at IC20, at 0.5 µM
# [34] = measured here: combo with cisplatin at IC20, at 0.5 µM
# [35] = measured here: inhibition with BGB combination, at 0.05 µM
# [36] = measured here: inhibition with cisplatin combination, at 0.05 µM
# [37] = measured here: BGB combination, at 0.5 µM
# [38] = measured here: BGB combination, at 5 µM
# [39] = measured here: cisplatin combination, at 0.5 µM
# [40] = measured here: cisplatin combination, at 5 µM
# [41] = BGB combination, concentration series, at 5 µM
# [42] = cisplatin combination, concentration series, at 5 µM
# [43] = measured here: combo with BGB IC20, at 0.5 µM
# [44] = measured here: combo with cisplatin IC20, at 0.5 µM
# [45] = cisplatin combination, at 0.5 µM
# [46] = measured here: BGB IC40 combination 0.05 uM, at 0.05 µM
# [47] = measured here: BGB IC40 combination, at 0.05 µM
smiles,measurement,setting,value
C=C(NC(=O)C(=C)NC(=O)c1csc(C2=NC3c4csc(n4)C4NC(=O)c5csc(n5)C(C(C)(O)C(C)O)NC(=O)C5CSC(=N5)/C(=C/C)NC(=O)C(C(C)O)NC(=O)c5csc(n5)C3(CC2)NC(=O)C(C)NC(=O)C(=C)NC(=O)C(C)NC(=O)C(C(C)CC)NC2C=Cc3c(C(C)O)cc(nc3C2O)C(=O)OC4C)n1)C(N)=O (stereo unspecified),inhibition,[1]; [16],-22.9% (inactive)
same,inhibition,[1]; [17],-22.9%
same,inhibition,[1]; [18],-22.6%
same,inhibition,[1]; [19],-22%
same,inhibition,[1]; [20],-25.6%
same,inhibition,[1]; [21],114%
same,inhibition,"[2]; BGB combo, at 5 µM",99.7%
same,inhibition,[2]; at 0.5 µM,-22.8% (inactive)
same,inhibition,"[2]; cisplatin combo, at 5 µM",99.7%
same,inhibition,[2]; [22],-25.3%
same,inhibition,[2]; [23],-12.8%
same,inhibition,"[2]; single agent, at 5 µM",99.8%
same,inhibition,"[3]; BGB IC20 combo, at 0.005 µM",7.79%
same,inhibition,"[3]; BGB IC40 combo, at 0.005 µM",-7.37%
same,inhibition,"[3]; BGB IC40 combo, at 0.05 µM",95.2%
same,inhibition,[3]; at 0.5 µM,-28.5% (inactive)
same,inhibition,"[3]; cisplatin combo, at 0.05 µM",95%
same,inhibition,"[3]; cisplatin combo, at 0.5 µM",-29.7%
same,inhibition,"[3]; cisplatin combo, at 5 µM",-54.9%
same,inhibition,[3]; [24],-28.7%
same,inhibition,[4]; at 0.5 µM,-38.7% (inactive)
same,inhibition,[4]; [19],-31%
same,inhibition,[4]; [25],-9.9%
same,inhibition,[4]; [26],100%
same,inhibition,[5]; at 0.5 µM,11.5% (inactive)
same,inhibition,[5]; [27],1.15%
same,inhibition,[5]; [28],70.9%
same,inhibition,[5]; [29],-4.79%
same,inhibition,[5]; [30],86.9%
same,inhibition,"[5]; single agent, at 5 µM",98.8%
same,inhibition,[6]; at 0.5 µM,-6.59% (inactive)
same,inhibition,[6]; [31],7.69%
same,inhibition,[6]; [32],-29.4%
same,inhibition,[7]; at 0.5 µM,2.14% (inactive)
same,inhibition,[7]; [33],13.1%
same,inhibition,[7]; [34],-39.1%
same,inhibition,[8]; at 0.5 µM,-0.91% (inactive)
same,inhibition,[8]; [35],-20.4%
same,inhibition,[8]; [36],-15.4%
same,inhibition,[9]; at 0.5 µM,-37% (inactive)
same,inhibition,[9]; [25],-29.7%
same,inhibition,[9]; [26],104%
same,inhibition,[10]; at 0.5 µM,16.8% (inactive)
same,inhibition,[10]; [37],16.2%
same,inhibition,[10]; [38],90.8%
same,inhibition,[10]; [39],25.6%
same,inhibition,[10]; [40],94.8%
same,inhibition,[11]; [41],97.5%
same,inhibition,[11]; at 0.5 µM,2.16% (inactive)
same,inhibition,[11]; [42],94.4%
same,inhibition,[12]; at 0.5 µM,-36.8% (inactive)
same,inhibition,[12]; [43],-24.8%
same,inhibition,[12]; [44],-63.7%
same,inhibition,[13]; at 0.5 µM,13.8% (inactive)
same,inhibition,[13]; [45],15.3%
same,inhibition,"[13]; cisplatin combination, at 5 µM",91.8%
same,inhibition,[13]; [46],-3.57%
same,inhibition,"[13]; single agent, at 5 µM",104%
same,inhibition,[14]; at 0.5 µM,-9.28% (inactive)
same,inhibition,"[14]; cisplatin combo, at 5 µM",96.8%
same,inhibition,[14]; [47],-17.4%
same,inhibition,[14]; [25],-6.48%
same,inhibition,"[14]; single agent, at 5 µM",90.8%
same,inhibition,[15]; at 0.5 µM,53.8% (inactive)
same,inhibition,[15]; [22],53.1%
same,inhibition,[15]; [23],53.1%
same,inhibition,"[15]; single agent, at 0.05 µM",-28.1%
same,inhibition,"[15]; single agent, at 5 µM",100%
CCC(Sc1nnc2c3ccccc3n(CC)c2n1)C(=O)Nc1ccccc1OC (stereo unspecified),inhibition,[1]; [16],-17.9% (inactive)
same,inhibition,[1]; [17],-26%
same,inhibition,[1]; [18],87.7%
same,inhibition,[1]; [19],-14.4%
same,inhibition,[1]; [20],-20.5%
same,inhibition,[1]; [21],-38.2%
same,inhibition,"[2]; BGB combo, at 5 µM",-25%
same,inhibition,[2]; at 0.5 µM,-10.1% (inactive)
same,inhibition,"[2]; cisplatin combo, at 5 µM",7.7%
same,inhibition,[2]; [22],-15.6%
same,inhibition,[2]; [23],-11.8%
same,inhibition,"[2]; single agent, at 5 µM",1.35%
same,inhibition,"[3]; BGB IC20 combo, at 0.005 µM",-20.7%
same,inhibition,"[3]; BGB IC40 combo, at 0.005 µM",-12.8%
same,inhibition,"[3]; BGB IC40 combo, at 0.05 µM",-32.4%
same,inhibition,[3]; at 0.5 µM,-26.1% (inactive)
same,inhibition,"[3]; cisplatin combo, at 0.05 µM",-39.2%
same,inhibition,"[3]; cisplatin combo, at 0.5 µM",-34.7%
same,inhibition,"[3]; cisplatin combo, at 5 µM",-6.65%
same,inhibition,[3]; [24],-26%
same,inhibition,[4]; at 0.5 µM,-22.8% (inactive)
same,inhibition,[4]; [19],-32%
same,inhibition,[4]; [25],-18.6%
same,inhibition,[4]; [26],-34.1%
same,inhibition,[5]; at 0.5 µM,0.76% (inactive)
same,inhibition,[5]; [27],6.64%
same,inhibition,[5]; [28],-8.08%
same,inhibition,[5]; [29],-8.64%
same,inhibition,[5]; [30],-18%
same,inhibition,"[5]; single agent, at 5 µM",3.91%
same,inhibition,[6]; at 0.5 µM,-23.4% (inactive)
same,inhibition,[6]; [31],-38.3%
same,inhibition,[6]; [32],-32%
same,inhibition,[7]; at 0.5 µM,-13.9% (inactive)
same,inhibition,[7]; [33],-20.2%
same,inhibition,[7]; [34],-12.1%
same,inhibition,[8]; at 0.5 µM,1.85% (inactive)
same,inhibition,[8]; [35],-11.2%
same,inhibition,[8]; [36],-1.41%
same,inhibition,[9]; at 0.5 µM,-23.8% (inactive)
same,inhibition,[9]; [25],-34.2%
same,inhibition,[9]; [26],-45.7%
same,inhibition,[10]; at 0.5 µM,-18.3% (inactive)
same,inhibition,[10]; [37],-16.3%
same,inhibition,[10]; [38],-14.5%
same,inhibition,[10]; [39],-37.5%
same,inhibition,[10]; [40],-22%
same,inhibition,[11]; [41],-8.24%
same,inhibition,[11]; at 0.5 µM,0.44% (inactive)
same,inhibition,[11]; [42],11.1%
same,inhibition,[12]; at 0.5 µM,10.6% (inactive)
same,inhibition,[12]; [43],14.7%
same,inhibition,[12]; [44],10.3%
same,inhibition,[13]; at 0.5 µM,-2.76% (inactive)
same,inhibition,[13]; [45],-8.44%
same,inhibition,"[13]; cisplatin combination, at 5 µM",-148%
same,inhibition,[13]; [46],-28.4%
same,inhibition,"[13]; single agent, at 5 µM",-15.3%
same,inhibition,[14]; at 0.5 µM,-9.8% (inactive)
same,inhibition,"[14]; cisplatin combo, at 5 µM",-1.17%
same,inhibition,[14]; [47],-28%
same,inhibition,[14]; [25],-27.5%
same,inhibition,"[14]; single agent, at 5 µM",-2.94%
same,inhibition,[15]; at 0.5 µM,-6.26% (inactive)
same,inhibition,[15]; [22],3.68%
same,inhibition,[15]; [23],-13%
same,inhibition,"[15]; single agent, at 0.05 µM",-16.5%
same,inhibition,"[15]; single agent, at 5 µM",1.47%
